ELG1 genotoxic: inducers of genotoxicity in HEK293T ELG1-luciferase cells; HEK293T ELG1-luciferase reporter, luminescence, 16 h; Potency, µM (top dose mostly 46 µM), usual class: activators; 330,000 compounds, 1.3% hits; AID 504466; further: nearly all actives have a fitted effect of over 60% in size
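HEK293T cells expressing luciferase-tagged ELG1 were treated with compound or DMSO for 16 hr at 37°C. Luciferase activity was then read after 30 min with ONE-Glo at room temperature; rising signal flags genetic stress.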
SMN2 splice up: increases expression of the SMN2 splice variant. 210,000 compounds, 2.8% hits. Potency, µM (highest dose often 46.1 µM), hits mostly activators. HEK293 SMN2-luciferase splicing reporter, luminescence, 30-36 h; further: nearly all actives have a fitted effect of over 55% in size
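HEK293 cells carry an SMN2 minigene-luciferase reporter in which exon 7 inclusion puts luciferase in frame. Cells were seeded at 2000 cells/well, attached for 10-12 hours, then exposed to compounds for 30-36 hours at 37C before ONE-Glo luminescence.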
FLuc modulator: counter-screen for miR-21 project: firefly luciferase inhibitors or activators; P08659; 360,000 compounds, 6.9% hits; AID 588342; purified FLuc, Km substrates, luminescence inhibition; Potency, µM (series often up to 57.5 µM), usual class: inhibitors; further: nearly all actives have a fitted effect of over 55% in size
Target sequence (P08659 whole entry, looked up): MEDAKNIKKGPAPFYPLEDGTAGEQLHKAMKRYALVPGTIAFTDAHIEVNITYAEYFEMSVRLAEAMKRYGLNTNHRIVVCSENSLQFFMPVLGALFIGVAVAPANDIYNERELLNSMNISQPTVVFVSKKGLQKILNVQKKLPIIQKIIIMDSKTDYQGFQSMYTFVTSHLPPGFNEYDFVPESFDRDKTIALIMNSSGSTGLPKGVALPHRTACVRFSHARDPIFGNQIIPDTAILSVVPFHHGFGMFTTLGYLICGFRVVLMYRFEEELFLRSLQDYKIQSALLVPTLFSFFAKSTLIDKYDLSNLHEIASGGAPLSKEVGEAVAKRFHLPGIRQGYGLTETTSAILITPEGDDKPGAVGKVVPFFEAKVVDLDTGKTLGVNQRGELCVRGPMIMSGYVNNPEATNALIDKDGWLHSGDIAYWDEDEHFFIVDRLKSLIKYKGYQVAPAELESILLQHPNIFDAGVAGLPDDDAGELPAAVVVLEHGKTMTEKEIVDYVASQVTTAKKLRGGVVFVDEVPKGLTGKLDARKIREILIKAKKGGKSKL
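Biochemical qHTS of compounds, final roughly 60 µM downward over six points, against 10 nM purified firefly luciferase using Km concentrations of substrates (10 uM D-luciferin, 10 uM ATP) in Tris acetate pH 7.5 buffer; luminescence output.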
Luc counter: counter-screen: inhibitors of Kinase-Glo firefly luciferase; Q27757; Kinase-Glo luciferase, ATP luminescence, 8 min; Potency, µM (doses to about 38.3 µM), hits mostly inhibitors; 200,000 compounds, 0.28% hits; further: nearly all actives have a fitted effect of over 60% in size
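Compounds were added to a substrate mix at pH 7.2 (50 mM imidazole, 10 uM ATP, within the enzyme's linear range), followed by Kinase-Glo detection reagent; luminescence was measured after 8 minutes at ambient temperature.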
NPC1 promoter act: NPC1 promoter activation; 320,000 compounds, 2.4% hits; Potency, µM (highest dose often 9.22 µM), usual class: activators; Huh7 NPC1 promoter luciferase reporter, 24 h; AID 485313; further: nearly all actives have a fitted effect of over 60% in size
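Luminescence from an NPC1 promoter-driven luciferase reporter in stably transfected Huh7 cells was measured after 24 h compound treatment at 37 °C, followed by 10 min ambient incubation with luciferase detection reagent.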
Rab9 prom act: activates the Rab9 promoter | Huh7 Rab9 promoter-luciferase reporter, luminescence, 24 h | Potency, µM (series often up to 9.22 µM), hits mostly activators | 320,000 compounds, 2.8% hits; further: nearly all actives have a fitted effect of over 60% in size
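Stable Rab9-luc Huh7, 1500 cells/well, 2 h settle; cmpd in DMSO, 24 h, 37 °C/5% CO2; luciferase reagent 10 min RT; luminescence.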
Numbers stand for hits; i = inactive; ? = inconclusive; nt = no result shown. Compounds with a hit are over-represented: about 7.5% of the library has one in this group of screens. The call rests on the fitted dose curve; in most records, active means well fitted curve in the direction sought with a large enough effect; inconclusive means small, poorly fitted or top-dose-only effect, or another doubt; inactive means no such curve, though single readings can be large; an effect the other way counts as inactive or inconclusive.

SMILES	ELG1 genotoxic	SMN2 splice up	FLuc modulator	Luc counter	NPC1 promoter act	Rab9 prom act
O=C(Nc1ccc2c(c1)OCCO2)C(=O)c1c[nH]c2ccccc12	?	nt	0.19µM	nt	?	0.1µM
CCCN(C(=O)/C=C/c1nc2ccccc2s1)C1CCS(=O)(=O)C1 (stereo not drawn)	i	nt	i	nt	i	i
Nc1nccc(-c2cc(-c3ccc(Cl)cc3Cl)no2)n1	?	nt	0.67µM	nt	0.35µM	0.32µM
COc1ccc(OCCSc2ncnc3nc[nH]c23)cc1	?	i	17µM	i	?	?
Cn1cc(Cl)c(C(=O)N/N=C/c2ccc3c4c(cccc24)CC3)n1	?	nt	0.536µM	nt	2µM	1.41µM
COc1cccc(-c2cc(C(=O)NC3CCCCC3)no2)c1	?	nt	6µM	nt	?	3.2µM
Cc1ccc2c(c1)C(=O)OC(C(=O)Nc1ccc(C(=O)O)cc1)C2 (stereo not drawn)	nt	i	7.6µM	nt	nt	nt
Cc1ccccc1NC(=O)C1CCN(S(=O)(=O)c2cccc3nonc23)CC1	i	i	i	nt	i	i
CC(=O)c1c(C)[nH]c(C(=O)Nc2cccc(S(=O)(=O)N3CCCC3)c2)c1C	16µM	nt	nt	nt	nt	nt
Clc1ccc(N=c2ssnc2Cl)cc1	i	i	?	i	i	i
CC(C)n1nc(C(=O)OCC(=O)c2c[nH]c3ccccc23)c2ccccc2c1=O	i	i	?	i	i	i
O=C(NC1CCC(O)CC1)c1ccc(Br)o1 (stereo not drawn)	i	nt	nt	nt	nt	nt
COc1ccc(Cl)cc1NC(=O)c1cc(S(=O)(=O)NC2CCCCCC2)ccc1F	nt	nt	i	nt	nt	nt
O=C(Nc1cccc(-c2nc3ccccc3s2)c1)C1=COCCO1	i	i	17µM	i	i	i
FC(F)(F)c1cccc(-c2ccc(-c3csnn3)o2)c1	i	i	17µM	i	i	?
O=C(COC(=O)c1ccncc1)c1ccc(Br)cc1	i	nt	7.57µM	i	i	i
COc1ccc(NC(=O)Nc2cccc(OCc3cc(=O)n4cccc(C)c4n3)c2)c(OC)c1	nt	nt	i	nt	nt	nt
O=C(NCC12CC3CC(CC(C3)C1)C2)c1cc2nc(-c3ccc(F)cc3)cc(C(F)(F)F)n2n1	nt	nt	i	nt	nt	nt
CCCCC(=O)Nc1ccc2c(c1)nc(CCNC(=O)c1ccco1)n2C	i	nt	i	nt	i	i
CC(=O)c1sc(N/N=C/c2cccc(O)c2)nc1C	?	nt	9.5µM	nt	i	?
Cc1nn2c(-c3ccc(F)cc3)ccnc2c1Br	i	nt	i	nt	i	i
Cc1ccsc1/C=C/c1ccc2ccccc2n1	?	0.89µM	1.7µM	11µM	2µM	2.2µM
CCCCNC(=O)c1cc2cc(CC)ccc2[nH]1	i	nt	i	nt	i	i
O=C1CCCc2cc(S(=O)(=O)N3CCCC(C(=O)NCc4ccc(Cl)cc4)C3)ccc2N1 (stereo not drawn)	nt	nt	i	nt	nt	nt
COc1cccc(CC(NC(C)=O)C(=O)NC2CCN(C(=O)c3ccc(Cl)cc3)CC2)c1OC (stereo not drawn)	i	nt	i	nt	i	i
SMILES	ELG1 genotoxic	SMN2 splice up	FLuc modulator	Luc counter	NPC1 promoter act	Rab9 prom act
CC(=O)N1CCc2c(sc3nc(SCC(N)=O)n(-c4ccc(F)c(Cl)c4)c(=O)c23)C1	nt	i	i	nt	nt	nt
CC(C)(C)c1ccc(C(=O)NCC(=O)OCC(=O)N2CCCC2)cc1	i	nt	15µM	nt	i	i
O=C(Cc1ccccc1)NCCc1csc2nc(-c3ccc(Cl)cc3)nn12	nt	nt	i	nt	nt	nt
CC(C)COc1ccc(C(=O)Nc2cc3nn(-c4ccccc4)nc3cc2Cl)cc1	nt	i	i	nt	nt	nt
C/C(=N\NC(=O)c1ccc(Cl)c(Cl)c1)c1ccccn1	?	nt	?	nt	i	i
Cc1ccc(-c2nn(-c3ccccc3)cc2C(=O)NCC2CCCO2)cc1 (stereo not drawn)	i	nt	13.5µM	nt	i	i
Cc1csc2nc(CSc3nc4ccccc4o3)c(Br)n12	2.9µM	?	8.5µM	i	3.5µM	2.5µM
COc1ccc(C(=O)Nc2nc3c(s2)CCc2cc(OC)ccc2-3)cc1	nt	i	7.57µM	nt	nt	nt
O=C(Cn1cc(S(=O)(=O)Cc2ccc(F)cc2)c2ccccc21)NCc1ccccc1	nt	nt	i	nt	nt	nt
COc1ccc(-c2cn3c(C)c(C(=O)Nc4cccc(NC(C)=O)c4)sc3n2)cc1	i	i	9.5µM	i	i	i
Cn1nnnc1SCCCNCc1cc(Br)ccc1OCc1ccccc1	nt	nt	i	nt	nt	nt

Compound activity as filed in PubChem.
